According to the supplement of paper PMC12669032:
Values without a mark were called inactive.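 Rule for the calls: active = AUC reduced over 20% with Padj below 0.05 in at least 2 of 3 replicates; inactive = otherwise.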

Assays:
Test in all cases: growth AUC relative to DMSO control (median of replicates) (fraction); higher = more growth (less inhibition), active = hit call of the paper
Conditions in all cases: 20 µM; 24 h
Coprococcus comes = test system: Coprococcus comes
In short: (§1)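 Gut bacteria were grown singly in mGAM at 37 °C without oxygen, from OD600 0.05, alongside 20 µM compound in 1% DMSO, and OD600 was read each hour for 24 h. Area under the growth curve was normalised to the median of solvent-only wells per plate, or to row and column medians on the industrial chemical plate. The minimum OD was set to 0 beforehand, and the reported value is the median of three biological replicates grown on separate days.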

Escherichia coli ED1a = test system: Escherichia coli ED1a
In short: as §1

Escherichia coli IAI1 = test system: Escherichia coli IAI1
In short: as §1

Eubacterium rectale = test system: Eubacterium rectale
In short: as §1

[1] = test system: Fusobacterium nucleatum subsp. animalis
In short: as §1

Lactobacillus gasseri = test system: Lactobacillus gasseri
In short: as §1

Lactobacillus paracasei = test system: Lactobacillus paracasei
In short: as §1

Odoribacter splanchnicus = test system: Odoribacter splanchnicus
In short: as §1

[2] = test system: Parabacteroides distasonis
In short: as §1

Parabacteroides merdae = test system: Parabacteroides merdae
In short: as §1

Compound	growth AUC (Coprococcus comes)	growth AUC (Escherichia coli ED1a)	growth AUC (Escherichia coli IAI1)	growth AUC (Eubacterium rectale)	growth AUC [1]	growth AUC (Lactobacillus gasseri)	growth AUC (Lactobacillus paracasei)	growth AUC (Odoribacter splanchnicus)	growth AUC [2]	growth AUC (Parabacteroides merdae)
COC(=O)C(Cl)Cl	0.986	1	0.989	1	1.07	0.919	0.938	1.01	0.998	1
CC(C)C1(C)N=C(c2ncccc2C(=O)O)NC1=O (stereo not given)	1.02	0.993	0.974	1.01	1.04	0.946	1.03	0.989	1.04	0.997
Clc1ccc(C2(Cn3cncn3)CC(Br)CO2)c(Cl)c1 (stereo not given)	0.997	0.989	1	0.806	0.914	0.891	0.987	0.961	0.952	0.924
CC(C)OC(=O)Nc1cccc(Cl)c1	1.02	1.01	0.965	1.07	1.06	0.85	0.985	1.13	0.965	1.06
O=C(NC(=O)c1c(F)cccc1F)Nc1ccc(Cl)cc1	0.97	0.993	1	1.01	0.987	0.93	0.965	0.985	1.07	0.99
CCCSP(=S)(OCC)Oc1ccc(SC)cc1 (stereo not given)	1.04	1.01	0.959	0.985	1.07	0.946	1.02	1.07	0.98	0.996
CCOP(=S)(OCC)Oc1cc(C)nc(C(C)C)n1	0.982	1	0.992	1.12	1.03	1.02	1.03	0.999	0.924	1
COP(=S)(OC)Oc1ccc(SC)c(C)c1	1.02	0.997	0.987	0.878	1.08	1.01	1.02	1	0.915	0.953
O=C(O)C(F)(F)C(F)(F)C(F)(F)C(F)(F)C(F)(F)C(F)(F)C(F)(F)C(F)(F)C(F)(F)F	0.991	1.01	1.01	0.892	1.01	1.01	1.03	0.993	0.913	0.97
OCC1C(CO)C2(Cl)C(Cl)=C(Cl)C1(Cl)C2(Cl)Cl (stereo not given)	0.934	0.994	0.975	1.07	1	0.827	1.01	0.59 (active)	1.09	0.892
CCOP(=O)(N=C1SCC(C)S1)OCC (stereo not given)	1.03	1.02	0.951	1.1	1.09	0.985	0.971	1.04	0.977	0.976
CNC(=O)Oc1cccc2ccccc12	1.03	1.01	0.982	1.05	1.03	0.907	1.1	1.05	0.944	1
O=C(NC(=O)c1ccccc1Cl)Nc1ccc(OC(F)(F)F)cc1	0.949	0.97	0.952	1.04	0.728	0.856	0.892	1.04	0.965	0.971
CC1=NNC(=O)N(/N=C/c2cccnc2)C1	1.02	0.993	0.991	1	1.02	1.01	0.988	1.03	1.01	0.996
O=C(O)c1ccccc1C(=O)Nc1cccc2ccccc12	0.971	1.05	1	1.08	1.06	0.979	1.02	1.06	0.979	0.987
COP(N)(=O)SC (stereo not given)	1.08	1.03	1.02	1.08	1.11	0.836	1.07	1.04	1.01	1.06
CC[C@H](C)[C@H]1O[C@]2(C=C[C@@H]1C)C[C@@H]1C[C@@H](C/C=C(\C)[C@@H](O[C@H]3C[C@H](OC)[C@@H](O[C@H]4C[C@H](OC)[C@@H](NC)[C@H](C)O4)[C@H](C)O3)[C@@H](C)/C=C/C=C3\CO[C@@H]4[C@H](O)C(C)=C[C@@H](C(=O)O1)[C@]34O)O2.O=C(O)c1ccccc1	0.156 (active)	0.974	0.95	0.865	0.758	0.714 (active)	0.597	1.06	0.0402 (active)	0.345 (active)
CC(CCl)OP(=O)(OC(C)CCl)OC(C)CCl (mixture of isomers)	0.999	0.973	0.984	1.08	1.08	0.851	1.01	1.01	0.94	0.976
COC(=O)[C@@H](C)N(C(=O)Cc1ccccc1)c1c(C)cccc1C	0.978	1.02	1.02	0.991	0.913	0.944	0.979	0.925	0.948	0.921
Cc1cc(Cl)ccc1OC(C)C(=O)O (stereo not given)	0.984	1.01	1.02	0.978	0.945	1.12	0.945	0.942	0.966	1.02
O=C(O)c1cc(Cl)ccc1Cl	0.994	0.97	0.984	1.02	0.994	0.869	0.934	1.08	0.978	0.96
Cc1cc(C)nc(Nc2ccccc2)n1	0.986	1.01	0.974	0.983	1.01	1.09	0.988	0.965	1	0.971
O=C(NC(=O)c1c(F)cccc1F)Nc1ccc(Oc2ccc(C(F)(F)F)cc2Cl)cc1F	1	1.03	1.03	0.994	0.951	1.21	0.974	0.978	0.988	1
COc1ccc(-c2ccccc2)cc1NNC(=O)OC(C)C	0.957	1.03	1.01	1	0.965	0.967	0.971	0.948	0.892	0.937
COC(=O)N(C(=O)N1CO[C@@]2(C(=O)OC)Cc3cc(Cl)ccc3C2=N1)c1ccc(OC(F)(F)F)cc1	0.857	0.946	0.939	1.09	0.92	0.654	0.896	0.994	0.808	0.901
c1nc[n]([Sn]([CH]2CCCCC2)([CH]2CCCCC2)[CH]2CCCCC2)n1	0.723	1.06	1.06	0.908	1.03	1.03	0.972	1.03	0.927	0.746 (active)
CCOP(=O)(NC(C)C)Oc1ccc(SC)c(C)c1 (stereo not given)	0.974	0.985	0.953	1.04	0.903	0.895	0.965	0.954	0.77	0.966
